Reference: PubChem BioAssay (NCATS)
Records with an inconclusive call do not appear. A number with no mark means an inactive call. The source made the active and inactive calls. Calls follow the shape of the dose curve; as a rule, active = well fitted inhibition curve with a large enough effect; inconclusive = small, poorly fitted or top-dose-only effect; inactive = flat fitted curve, though single readings scatter. Where a SMILES comes first, the peptide text is derived from it. [ ]: non-standard residue; d: D form. ξ: configuration not given here. ξPhe(βξ-Me) = CC(c1ccccc1)C(N)C(=O)O; GABA = NCCCC(=O)O

These compounds were tested on NIH3T3 (assay: Cytotoxic Profiling of Annotated Libraries Using Quantitative High-Throughput Screening (AID 1296008; also: nearly all actives have a fitted effect of over 60% in size)). Settings: Five cell lines viability, CellTiter-Glo ATP luminescence, 48-72 h; max response: active compounds read low.
How it was run: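 Compounds were pin-transferred onto cells and incubated 48 or 72 hr at 37 degree Celsius, 95% humidity. CellTiter-Glo was added, plates sat 10 min at room temperature, then ATP-coupled luminescence was imaged as the viability read-out.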
% is scaled to controls: 0 for no effect and ±100 for the full control effect.

Row | SMILES | max response [%] | outcome
1 | O=C(OCc1cccc(O)c1O[C@@H]1O[C@H](CO)[C@@H](O)[C@H](O)[C@H]1O)C1(O)C(=O)C2C=CC1C1C=CC(=O)C(O)(C(=O)OCc3cccc(O)c3O[C@@H]3O[C@H](CO)[C@@H](O)[C@H](O)[C@H]3O)C21 (some centres undefined) | 3.82 | –
2 | C/C=C(\C)C(=O)O[C@H]1[C@H](O)[C@]2(COC(C)=O)[C@H](O)C[C@]3(C)C(=CCC4[C@@]5(C)CC[C@H](O[C@@H]6O[C@H](C(=O)O)[C@@H](O[C@@H]7O[C@H](CO)[C@@H](O)[C@H](O)[C@H]7O)[C@H](O)[C@H]6O[C@@H]6O[C@H](CO)[C@@H](O)[C@H](O)[C@H]6O)[C@](C)(CO)C5CC[C@]43C)[C@@H]2CC1(C)C (some centres undefined) | 2.26 | –
3 | CC(=O)O[C@@H]1C[C@@]23C[C@@]24CC[C@H](OC2OC[C@@H](O)[C@H](O)[C@H]2O)C(C)(C)[C@@H]4CC[C@H]3[C@]2(C)CC3OC4(C[C@@H](C)C3[C@@]12C)OCC1(C)OC14 (some centres undefined) | 3.69 | –
4 | COc1ccc2c(c1O)OC[C@H]1c3ccc(O)cc3O[C@@H]21 | – | inactive
5 | CC1=CC(=O)C2C(C)(C)CCCC2(C)C12CCC1(COC(=O)C1)O2 (centres undefined) | -3.33 | –
6 | C[C@]1(O)CC[C@@H]2C(C(=O)O)=CO[C@@H](O[C@@H]3O[C@H](COC(=O)c4ccc(O)cc4)[C@@H](O)[C@H](O)[C@H]3O)[C@@H]21 | 2.95 | –
7 | O=C(c1ccccn1)c1cnn2c(-c3ccncc3)ccnc12 | 1.02 | –
8 | C=CC1(C)C=C2C(O)CC3C(C)(C(=O)O)CCCC3(C)C2CC1 (centres undefined) | -5.1 | –
9 | COC(=O)C1=CO[C@@H](O[C@@H]2O[C@H](COC(=O)/C=C/c3cc(OC)c(O)c(OC)c3)[C@@H](O)[C@H](O)[C@H]2O)[C@@H]2C(CO)=CC[C@H]12 | 0.53 | –
10 | CC12CCC3C(C)(C)C(O)CCC3(C)C1Cc1c(oc(C(=O)O)cc1=O)O2 (centres undefined) | 1.94 | –
11 | C=C(C)C(C)C1OC23CC4(CO2)C(CCC2C5(C)CCC(OC6OCC(O)C(OC7OC(CO)C(O)C(OC8OCC(O)C(O)C8O)C7O)C6OC6OC(CO)C(O)C6O)C(C)(C)C5CCC24C)C3C(C)(O)C1OC(C)=O (centres undefined) | -2.26 | –
12 | CC(=O)Oc1cc2c(s1)CCN([C@H](C(=O)C1CC1)c1ccccc1F)C2 | 3.19 | –
13 | Cc1ncc([N+](=O)[O-])n1CC(O)CN1CCOCC1 (centres undefined) | – | inactive
14 | O=C(c1ccc(NS(=O)(=O)c2cccc3cccnc23)cc1)N1CCN(CC2CC2)CC1 | 0.212 | –
15 | C/C(=C\CCC(C)(O)c1ccc(C)cc1)C(=O)O (centres undefined) | 0.595 | –
16 | COc1cc(C2Oc3c(OC)cc(/C=C/C(=O)OC[C@H]4O[C@@H](OC(C)(C)C(=O)O)[C@H](O)[C@@H](O)[C@@H]4O)cc3C2CO)ccc1O (some centres undefined) | 1.11 | –
17 | CC(C)CC1NC(=O)C(C(C)c2ccccc2)NC(=O)C(C(C)C)NC(=O)C(C)NC(=O)CCCNC(=O)C(Cc2c[nH]c3ccccc23)NC(=O)C(C)NC1=O (stereo not drawn) (cyclo([GABA]AV[ξPhe(βξ-Me)]LAW); configuration not given here) | 3.96 | –
18 | C=CC1C(O[C@@H]2O[C@H](CO)[C@@H](O)[C@H](O)[C@H]2O)OC=C(C(=O)OC)C1CC(=O)O (some centres undefined) | 3.11 | –
19 | CC1CCC2(NC1)OC1C(=O)C3C4CCC5CC(O[C@@H]6O[C@H](CO)[C@@H](O)[C@H](O)[C@H]6O[C@@H]6O[C@@H](C)[C@H](O)[C@@H](O)[C@H]6O)CCC5(C)C4CCC3(C)C1C2C (some centres undefined) | -2.88 | –
20 | C=C(C(=O)O)C1CCC(C)C2CCC(=O)OC2(C)C1 (centres undefined) | 0.163 | –

Row | SMILES | max response [%] | outcome
21 | CC1(C)C(=O)N2c3ccccc3[C@]3(CC(n4cnc5ccccc5c4=O)C(=O)O3)[C@H]2N1O (some centres undefined) | 1.65 | –
22 | CC(C)c1nc(N(C)S(C)(=O)=O)nc(-c2ccc(F)cc2)c1/C=C/[C@@H](O)C[C@@H](O)CC(=O)O | 0.504 | –
23 | O=C(O)Cc1nn(Cc2nc3cc(C(F)(F)F)ccc3s2)c(=O)c2nccnc12 | 3.31 | –
24 | O=C(O)CCc1cc2ccoc2cc1O[C@@H]1O[C@H](CO[C@@H]2OC[C@](O)(CO)[C@H]2O)[C@@H](O)[C@H](O)[C@H]1O | -2.27 | –
25 | COc1ccc(/C=C/C(=O)O[C@@H]2[C@@H](OC(C)=O)[C@@H](OC(C)=O)[C@H](O[C@H]3[C@@H]4C=CO[C@@H](O[C@@H]5O[C@H](CO)[C@@H](O)[C@H](O)[C@H]5O)[C@@H]4[C@@]4(CO)O[C@@H]34)O[C@H]2C)cc1O | 3.23 | –
26 | C=CC(C)(O)CC/C=C(\C)C(=O)OC1CC2(C(=O)O)CCC3(C)C(=CCC4C5(C)CCC(OC6OC(COC7OCC(O)C(O)C7O)C(O)C(OC7OCC(O)C(O)C7O)C6OC6OC(CO)C(O)C(O)C6OC6OCC(O)C(O)C6O)C(C)(C)C5CCC43C)C2CC1(C)C (centres undefined) | 1.8 | –
27 | C=C1CC2[C@]3(C)C(=C(O)C(=O)[C@@]2(C)[C@]2(C(=O)OC)C(=O)C(C)OC(=O)[C@@]12C)C(C)(C)C(=O)CC3O (some centres undefined) | 0.571 | –
28 | C=C1CCC(OC(C)=O)C2(C)CC3(O)OC(=O)C(C)=C3CC12 (centres undefined) | -2.74 | –
29 | C[C@@H]1CC[C@H]2C(C)(C)[C@H](O)[C@H](O)C[C@]2(C)[C@@]12Cc1c(O)cc3c(c1O2)CNC3=O | 3.46 | –
30 | C[C@H]1[C@H](C)CC[C@]2(C(=O)O[C@@H]3O[C@H](CO)[C@@H](O)[C@H](O)[C@H]3O)CC[C@]3(C(=O)O)C(=CCC4[C@@]5(C)CC[C@H](O[C@@H]6O[C@H](CO)[C@@H](O)[C@H](O)[C@H]6O)C(C)(C)C5CC[C@]43C)[C@H]12 (some centres undefined) | -5.27 | –
31 | C1CCN2CC3C[C@@H](CN4CCCC[C@@H]34)[C@H]2C1 | -1.12 | –
32 | O=C(COc1ccc(Cl)cc1)NC1CCC(NC(=O)COc2ccc(Cl)cc2)CC1 (centres undefined) | -4.22 | –
33 | COc1cc(C(O)C(CO)Oc2ccc(CCCO[C@@H]3O[C@@H](C)[C@H](O)[C@@H](O)[C@H]3O)cc2OC)ccc1O (some centres undefined) | -2.23 | –
34 | CC(C)=CC/C=C(/C)[C@H]1CC[C@]2(C)[C@@H]1[C@H](O)CC1[C@@]3(C)CC[C@H](O)C(C)(C)[C@@H]3[C@@H](O[C@@H]3O[C@H](CO)[C@@H](O)[C@H](O)[C@H]3O[C@@H]3O[C@@H](C)[C@H](O)[C@@H](O)[C@H]3O)C[C@]12C (some centres undefined) | – | inactive
35 | CC1CC(O)C2(C)C(C(=O)O)=CCCC2C1(C)CCc1ccoc1 (centres undefined) | -2.92 | –
36 | C/C=C(\C)C(=O)O[C@@H]1CC2[C@@H](CC=C3C[C@@H](O[C@H]4C[C@H](OC)[C@H](O[C@H]5C[C@H](OC)[C@H](O[C@H]6C[C@H](OC)[C@H](O[C@H]7C[C@@H](OC)[C@H](O[C@@H]8O[C@H](CO)[C@@H](O)[C@H](O)[C@H]8O)[C@@H](C)O7)[C@@H](C)O6)[C@@H](C)O5)[C@@H](C)O4)CC[C@@]32C)[C@@]2(O)CC[C@H](C(C)=O)[C@@]12C (some centres undefined) | 0.771 | –
37 | C[C@@H]1O[C@@H](O[C@H]2[C@H](OC(=O)[C@]34CCC(C)(C)C[C@H]3C3=CCC5[C@@]6(C)C[C@H](O)[C@H](O[C@@H]7O[C@H](CO[C@@H]8OC[C@H](O)[C@H](O)[C@H]8O)[C@@H](O)[C@H](O)[C@H]7O)C(C)(C)C6CC[C@@]5(C)[C@]3(C)C[C@H]4O)OC[C@@H](O)[C@@H]2O)[C@H](O)[C@H](O[C@@H]2OC[C@](O)(CO)[C@H]2O)[C@H]1O[C@@H]1OC[C@H](O)[C@H](O[C@@H]2OC[C@@H](O)[C@H](O)[C@H]2O)[C@H]1O (some centres undefined) | -1.57 | –
38 | O=C(NCC(=O)N1CC[C@H](NC2CCC(O)(c3ccc(-c4ncccn4)cn3)CC2)C1)c1cccc(C(F)(F)F)c1 (some centres undefined) | 3.11 | –
39 | CCNC(=O)CCC/C=C\C[C@@H]1[C@@H](/C=C/C(O)CCc2ccccc2)[C@@H](O)C[C@@H]1O (some centres undefined) | – | inactive
